For orientation: AC50 means the concentration giving half of the maximal activity seen.

These results are taken from PubChem BioAssay (EPA / NIEHS).

Results filed as inconclusive are left out. Active and inactive are the calls of the source. How the source made its calls: active means hit-call score of the fitted dose curve at least 0.9, where 1 is the maximum; inconclusive means response in the unintended direction; inactive means score below 0.9.

This experiment is described as follows: Tanguay_ZF_120hpf_PFIN_legacy: (Legacy) Oregon State University Tanguay Lab 120 Hour Post-fertilization zebrafish Assay for Pectoral Fin Malformation (AID 2283648).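 Further: each larva judged yes or no for fin defect by brightfield with dead larvae skipped.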 As to the method: Tanguay_ZF_120hpf_legacy is a whole embryo, multiplexed endpoint assay using zebrafish larvae exposed for 120 hours post fertilization on a 96-well plate.Tanguay_ZF_120hpf_PFIN_legacy is one of one assay component(s) measured or calculated from the Tanguay_ZF_120hpf_legacy assay. It is designed to make measurements of zebrafish development as detected with brightfield microscopy of developing zebrafish embryos.Data from the assay component Tanguay_ZF_120hpf_PFIN_legacy was analyzed into 1 assay endpoints. This assay endpoint, Tanguay_ZF_120hpf_PFIN_legacy, was analyzed in the positive analysis fitting direction relative to DMSO as the negative control and baseline of activity. Using a type of morphology reporter, gain-of-signal activity can be used to understand changes in developmentals as they relate to the whole embryo. To generalize the intended target to other relatable targets, this assay endpoint is annotated to the zebrafish development intended target family, where the subfamily is pectoral fin morphogenesis.
Zebrafish husbandry: Tropical 5D wild-type adult zebrafish were housed in at an approximate density of 1000 per 100 gallon tank at the Sinnhuber Aquatic Research Laboratory, Oregon State University, Corvallis, OR. Each tank was kept at standard laboratory conditions of 28C on a 14-h light/10-h dark photoperiod in fish water consisting of reverse osmosis water supplemented with a commercially available salt (Instant Ocean). Spawning funnels were placed into the tanks the night prior, and embryos were collected and staged. To increase bioavailability, the chorion was enzymatically removed using pronase (63.6mg/ml, >/= 3.5U/mg, Sigma-Aldrich: P5147) at 4 hours post fertilization (hpf) using a custom automated dechorionator.Chemical exposures: Six hpf dechorionated embryos were placed 1 embryo per well in a 96-well plate prefilled with 90 ul of EM using automated embryo placement systems (AEPS). Ten microliters of each row of dilution plate 2 was added to 2 exposure plates. The final DMSO concentration used was 0.64% (vol/vol). Thirty-two embryos were also exposed to 5uM trimethyltin chloride (positive control). Plates were sealed to prevent evaporation and foil covered to reduce light exposure and kept in a 28C incubator. Embryos were statically exposed until 120 hpf. At 24 hpf, embryos were assessed for photomotor response using a custom photomotor response analysis tool (PRAT) and for developmental toxicity endpoints (MO24: mortality at 24 hpf, DP: developmental progression, SM: spontaneous movement, and NC: notochord distortion). At 120 hpf, locomotor activity was measured using Viewpoint Zebralab and assessed for 18 endpoints. Zebrafish acquisition and analysis program (ZAAP), a custom program designed to inventory, acquire, and manage zebrafish data, was used to collect developmental endpoints as either present or absent (i.e., binary responses were recorded). If mortality occurred for an embryo (at either 24 or 120 hpf), the non-mortality endpoints were not measured.
For the compound `O=C(NO)C1(NS(=O)(=O)c2ccc(Oc3ccc(F)cc3)cc2)CCOCC1`, the outcome was inactive.
Regarding `C[C@@H](Oc1ccc(CNC(=O)c2cccnc2Oc2ccc3c(c2)OCO3)c(F)c1)C(=O)O`, the call was inactive.
For the compound `O=C(O)c1cccc(C[C@@H]2COc3ccc(OCc4nc5cc(F)ccc5s4)cc3[C@@H]2O)c1`, the compound was classed as inactive.
As to `CCCC(CCC)C(=O)O`, the compound was classed as inactive.
The same measure, in the same setting: to `CCCCC(CC)C(=O)OCCOCCOCCOC(=O)C(CC)CCCC` (stereo not given) belongs “inactive”.
Take `COc1cc2c(c(OC)c1OC)-c1ccc(OC)c(=O)cc1[C@@H](NC(C)=O)CC2`: the AC50 is 21 µM (active).
As for `Cc1nc(-c2ccccn2)ncc1C(=O)Nn1cc(C)c2cc(F)ccc21`, the compound was classed as inactive.
The same measure, in the same setting: next, `O=C1CN(N=Cc2ccc([N+](=O)[O-])o2)C(=O)N1`: “inactive”; `OC[C@H]1O[C@@](CO)(O[C@H]2O[C@H](CO)[C@@H](O)[C@H](O)[C@H]2O)[C@@H](O)[C@@H]1O`: “inactive”.
On the same count and under the same terms, next, `O=C(O)c1cccc(C(=O)O)c1`: “inactive”; `O=S1(=O)CCCO1`: “inactive”; `CCCCCCCCCCCCCCO`: “inactive”.
Still for that read-out and setting: to `COS(C)(=O)=O` belongs “inactive”; to `Cc1ccc(S(=O)(=O)NC(=O)NN2CCCCCC2)cc1`, “inactive”; to `CCN(CC)C(=S)SSC(=S)N(CC)CC`, “inactive”.
As to `CC[C@H](C)C(=O)O[C@H]1C[C@H](O)C=C2C=C[C@H](C)[C@H](CC[C@@H](O)C[C@@H](O)CC(=O)O)[C@H]21`, the compound was called inactive.
`OC(CCl)CCl`: the compound was classed as inactive.
On the same count and under the same terms, to `CCOC(N)=O` belongs “inactive”; to `CC(C)CCCCCCOC(=O)C1CCCCC1C(=O)OCCCCCCC(C)C` (stereo not given), “inactive”.
Same read-out and setting: to `CCc1ccc(O)c(C(C)(C)C)c1` belongs “inactive”; to `CCCCN1C(=O)[C@@H]([C@H](O)C2CCCCC2)NC(=O)C12CCN(Cc1ccc(Oc3ccc(C(=O)O)cc3)cc1)CC2`, “inactive”.
Still for that read-out and setting: next, `OCc1ccccc1`: “inactive”; `CCCOc1ccc(S(=O)(=O)N2CCN(CC)CC2)cc1-c1nc2c(CC)n(Cc3ccccn3)nc2c(=O)[nH]1`: “inactive”.
With `Nc1ccn([C@@H]2O[C@H](CO)[C@@H](O)[C@@H]2O)c(=O)n1`, the call was inactive.
The same measure, in the same setting: next, `OCCNCCO`: “inactive”.
In the case of `CCCCCCOC(=O)CC(CC(=O)OCCCCCC)(OC(=O)CCC)C(=O)OCCCCCC`, the compound was classed as inactive.
On the same count and under the same terms, next, `Cc1nccn1-c1ccc(Sc2cccc(C3(C(N)=O)CCOCC3)c2)cc1`: “inactive”; `CCCc1ccccc1`: “inactive”; `CCn1nc(C)c2c1C(=O)NCC(c1ccc(O)cc1)=N2`: “inactive”.
Still for that read-out and setting: to `c1ccc2cc3ccccc3cc2c1` belongs “inactive”; to `OCC(CO)(CO)CO`, “inactive”.
In the case of `NC(=O)NN=Cc1ccc([N+](=O)[O-])o1`, the compound was called inactive.
Same read-out and setting: next, `CCCCCCCCN(C)C`: “inactive”.
On the same count and under the same terms, to `C=CCc1cc(S(=O)(=O)c2ccc(O)c(CC=C)c2)ccc1O` belongs “inactive”; to `NC(=O)N(O)[C@@H]1COc2cc(OCc3ccccc3)ccc21`, “inactive”.
The same measure, in the same setting: next, `c1ccc2c(c1)-c1cccc3c1c-2cc1ccccc13`: “inactive”; `COc1cc(C(C)C)c2c(c1)S(=O)(=O)N(COc1cc(=O)n3cccc(OCCN4CCCCC4)c3n1)C2=O`: “inactive”.
Consider `OCCOCCOCCO`, for which the compound was called inactive.
The same measure, in the same setting: next, `CCCCCCCCCCCCCCCCOS(=O)(=O)O`: “inactive”; `CNC(C)=O`: “inactive”.
